MazEF act – activators of E. coli MazEF toxin-antitoxin RNase. P0AE70. FAM/BHQ RNA-DNA oligo cleavage fluorescence, 5 h. activation, % at 20 µM. 0.32% of 350,000 active; in the data active = activation above about 50%
PfHsp40 rescue – restores yeast growth despite PfHsp40 toxicity | 0.68% of 340,000 active | S. cerevisiae expressing PfHsp40, growth rescue, ATP luminescence | growth rescue, % at 12.5 µM; in the data active = growth rescue above about 28%, passing the limit was not always enough; inconclusive = no clear call, values can overlap the other calls;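 also: yeast W303a lacking pdr1 and pdr3 grown in galactose medium; growth measured after three days at 30 °C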
PrPC surface inh – cell surface PrPC inhibition, primary TR-FRET screen; AID 720596; 0.43% of 370,000 active; TR-FRET read-out; inhibition, % at 13.8 µM; P04156; in the data active = inhibition above about 24%
SSB-PriA inh – blocks PriA binding to SSB C-terminal tail; AlphaScreen SSBct-PriA binding, biotinylated peptide; inhibition, % at 33 µM; 0.6% of 430,000 active; in the data active = inhibition mostly above about 37%, no sharp cut-off; inactive = mostly below about 20%
PrP UTR inh – suppresses PrP 5' UTR mRNA reporter expression. inhibition, % (no concentration beside the values). cell-based PrP 5' UTR mRNA reporter, plate reader. AID 488862. 0.35% of 340,000 active; in the data active = inhibition above about 52%
PrPC confirm – confirmation of inhibitors of cell surface human prion protein. AID 743200. 65% of 1,500 active. shares compounds with PrPC surface inh. inhibition, % at 13.8 µM. cell surface PrPC level, TR-FRET; in the data active = inhibition above about 25%
LD9 cytotox – kills or reduces viability of LD9 cells in PrPc counter-screen. shares compounds with PrPC surface inh. LD9 cells cytotoxicity, luminescence viability. inhibition, % at 13.8 µM. 29% of 1,500 active. AID 743201; in the data active = inhibition above about 9.5%
Numbers stand for hits; n = inactive; u = inconclusive; x = no result shown. Shown are actives, neighbours in structure and some others; about 1.8% of the full set was active somewhere.

SMILES	MazEF act	PfHsp40 rescue	PrPC surface inh	SSB-PriA inh	PrP UTR inh	PrPC confirm	LD9 cytotox
O=C(Nc1ccn(Cc2c(F)c(F)cc(F)c2F)n1)c1ccc(COc2ccccc2Cl)cc1	n	n	x	n	n	x	x
Cc1ccc(/C=N/NC(=O)c2nnn(-c3nonc3N)c2-c2ccc3c(c2)OCO3)s1	n	n	n	x	n	x	x
CN(C)CCCNC(=O)c1cc(C(=O)c2ccccc2)c[nH]1	n	n	n	n	n	x	x
COc1ccc(CCC(=O)Nc2cc(S(=O)(=O)N3CCCCC3)ccc2N(C)C)cc1	n	n	n	n	n	x	x
CCOc1ccccc1NC(=O)c1cc2ccccc2c(=O)s1	x	x	x	n	x	x	x
C=C1[C@@H](C)[C@H]2[C@H](Cc3ccccc3)NC(=O)[C@]23OC(=O)/C=C/[C@H](O)CCC[C@@H](C)C/C=C/[C@H]3[C@@H]1O	n	n	41.3	x	n	n	9.7
O=S(c1ccc2ccccc2c1)c1cnns1 (centres undefined)	n	n	34	n	n	n	76
CCC(=O)Nn1cnc2c(c1=O)C1(CCCCC1)Cc1ccccc1-2	n	n	n	n	n	x	x
O=C(Nc1ccc(N2CCN(C(=O)c3ccccc3)CC2)c(Cl)c1)c1ccc(Br)o1	n	n	33	n	n	41	24
COc1ccc(-c2cc(C(=O)NN=Cc3ccc(-c4ccccc4)cc3)[nH]n2)cc1	x	x	n	x	x	x	x
CC1CN(C(=O)CCc2cc(C(C)(C)C)c(O)c(C(C)(C)C)c2)CC(C)O1 (centres undefined)	n	n	26	n	n	29	18
CSc1sc(-c2ccnc(SCC(=O)C(C)(C)C)n2)c2c1C(=O)CC(C)(C)C2	n	n	32.2	n	n	47.8	n
Cc1[nH]n(-c2ccccc2)c(=O)c1/C=N/NC(=O)c1cccc(F)c1	n	n	52	x	n	54	23
CN(C)c1nc(-c2ccccn2)nnc1-c1ccccc1	n	393	27	98	n	36	n
Cc1ccc(CCC(=O)Nc2ncc(Cc3cccc(C(F)(F)F)c3)s2)o1	x	x	x	n	x	x	x
CCC1(CC)Cc2ccccc2-c2[nH]c(=S)[nH]c(=O)c21	n	n	79	n	n	100	n
O=C1CCCC2=C1Sc1ccccc1N2	n	n	n	n	n	x	x
CC(=O)c1cccc(NC(=S)NC(=O)CC(C)(C)C)c1	n	n	n	n	n	x	x
O=C(Nc1ccc(Br)cn1)c1ccc(Br)s1	n	n	28	n	n	44	n
Cc1cccc(NS(=O)(=O)c2ccc3oc(=O)ccc3c2)c1C	n	n	37.2	n	n	n	n
CC(C)(C)c1csc(NC(=O)CCc2ccccc2)n1	n	n	26	n	n	n	n
O=C(NCCCN1CCN(c2ccccc2F)CC1)Nc1ccccc1[N+](=O)[O-]	n	n	n	n	n	x	x
Cc1cc(OCc2ccccc2)ccc1/C(O)=C1/C(=O)C(=O)N(Cc2cccnc2)C1c1ccncc1 (centres undefined)	n	n	33.5	x	n	53.6	n
O=C(O)CCCCCCC1C(=O)NC(=O)N1CCC(O)C1CCCCC1 (centres undefined)	n	n	27	n	n	n	n
COC(=O)[C@H]1[C@@H](O)[C@@]2(O)c3c(OC)cc(OC)cc3O[C@@]2(c2ccc(OC)cc2)[C@@H]1c1ccc(F)cc1	x	x	83.1	x	x	90.9	20.2
SMILES	MazEF act	PfHsp40 rescue	PrPC surface inh	SSB-PriA inh	PrP UTR inh	PrPC confirm	LD9 cytotox
O=C(NC1CCN(Cc2ccccc2)CC1)c1cncc(Br)c1	n	n	n	n	n	x	x
Cc1ccc(N(Cc2ccc(C(=O)NC3CCCCC3)cc2)S(C)(=O)=O)cc1C	51.4	n	n	n	n	x	x
Cc1cc(NC(=O)c2sc(Nc3ccc(F)cc3)nc2N)no1	n	n	25.8	n	n	25.8	12.6
CSc1ccc(CNC(=O)c2nnn(-c3ccccc3Cl)c2-c2cccnc2)cc1	x	x	x	n	x	x	x
COc1ccccc1Cn1c(=S)[nH]c2ccccc2c1=O	n	n	62	n	n	90	n
O=C(NCc1ccc(F)cc1)c1cccc2c1C(=O)c1ccc(N3CCC(Cc4ccccc4)CC3)cc1S2(=O)=O	n	n	n	n	n	x	x
COC1=C(Nc2ccccc2)C(=O)c2ccccc2C1=O	n	n	n	n	n	x	x
CCc1nc2c(OCC(=O)c3ccc(F)cc3)cccn2c1N(C)C(=O)COc1ccccc1	x	x	n	x	x	x	x
CCCc1nc(SCC(=O)NC2CCCC2)c2ccccc2n1	n	n	34.4	n	n	43.1	n
O=c1ccc(C(F)(F)F)cn1Cc1cc(=O)n2ccsc2n1	n	n	n	n	n	x	x
Cn1cc(Cl)c(-c2n[nH]c(=S)n2-c2ccccc2)n1	n	n	28.7	n	n	45.0	n
Cc1ccccc1OCCC(=O)Nc1ccc2c(C)cc(=O)oc2c1	n	n	38	n	n	27	n
